# According to article PMC5540273 (PLoS ONE, 2017):
# Tested on: PRKG1
# Details: concentration: 1 μM, replicates: in singlicate; n = 1
# 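Further: KINOMEscan kinase panel screen.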
row,SMILES,%Inh [%]
1,Nc1ncc(-c2ccc3nccc(-c4ccncc4)c3c2)cc1S(=O)(=O)N1CCOCC1 [GSK1627798],0
2,Cn1cc(-c2ccc3c(c2)CCN3C(=O)Cc2cccc(Cl)c2)c2c(N)ncnc21 [GSK2606590],14
3,CC(C)(C)c1ccc2nccc(Nc3cccc(O)c3)c2c1 [GW856795],1
4,CC(=O)Nc1nc2cnc(Nc3cc(NC(=O)c4cccc(C5(C#N)CC5)c4Cl)ccc3C)nc2s1,0
5,COc1cc(Nc2nccc(N3CCC(NC(=O)c4cc5ccccc5s4)C3)n2)cc(OC)c1OC (stereo not shown) [GSK1379760],9
6,Cc1occc1-c1ncc(OC[C@@H](N)Cc2c[nH]c3ccccc23)cc1-c1ccc2[nH]nc(C)c2c1.O=C(O)C(F)(F)F [GSK682037],57
7,C[C@@H]1CC[C@@H](C(=O)Nc2ccccc2)CN1c1cc(-c2ccc3c(N)n[nH]c3c2)nc(N)n1 [GSK2286062],0
8,O=c1[nH]cc(-c2ccc(N3CCOCC3)cc2)c2sc(-c3cn[nH]c3)cc12 [GSK2276055],0
9,COc1cccc(C2=C(Nc3ccc(Cl)c(C(=O)O)c3)C(=O)NC2=O)c1 [SB-390769],0

# Tested on: PRKG2
# Details: concentration: 1 μM, replicates: in singlicate; n = 1
row,SMILES,%Inh [%]
1,COC(=O)Nc1nc2cc(Oc3ccc(NC(=O)Nc4cc(C(F)(F)F)ccc4F)cn3)ccc2[nH]1.Cl.Cl [GW681170],22
2,Fc1ccc(-c2ncn(C3CCNCC3)c2-c2ccnc(Oc3ccc(-c4ccccc4)cc3)n2)cc1 [SB-245391],26
3,Cc1ccc(C)c(NC(=O)NC2CCN(c3ccnc(Nc4ccc(F)cc4)n3)C2)c1 (stereo not shown) [GSK1379720],0
4,CSc1cccc2c(-c3ccncn3)c(-c3ccc(F)cc3)nn12 [GW514786],0
5,Oc1cc(Nc2ccnc3cc(I)ccc23)ccc1F [GW552771],0
6,Cc1ccc(S(=O)(=O)Nc2ccc(Nc3nccc(Nc4cccc5[nH]ncc45)n3)cc2)cc1 [GSK581271],5
7,COc1cccc(-c2ccc3c(NC(=O)C4CC4)n[nH]c3n2)c1 [SB-710903],0
8,O=C(Nc1cccc(-c2nn3ccccc3c2-c2ccnc(Nc3cccc(C(F)(F)F)c3)n2)c1)c1c(F)cccc1F [GSK292658],0
9,Cl.Cl.NCC(NCc1ccc(-c2ccnc3[nH]ccc23)s1)c1ccccc1 (stereo not shown) [GSK1321565],97.8
10,CCn1c(-c2nonc2N)nc2c(C#CC(C)(C)O)nc(OC[C@H](N)c3ccccc3)cc21 [GSK943949],92.6
11,COCCOCCOc1cc2ncc3c4ccc(C#N)cc4[nH]c3c2cc1OC,17
12,Clc1ccc(-c2nn3ncccc3c2-c2ccnc(Nc3ccc4c(c3)OCCO4)n2)cc1 [GW829116],0
13,COc1cccc(NC(=O)NC2CCN(c3ccnc(Nc4cc(OC)c(OC)c(OC)c4)n3)C2)c1 (stereo not shown) [GSK1379763],0
14,COc1cccc(C(=O)Nc2cccc(Oc3ccc4nc(NC(=O)C5CC5)cn4n3)c2)c1,21
15,CN(C)Cc1ccc(-c2ccc3c(Nc4ccc(Oc5ccccn5)cc4)ccnc3c2)o1 [GW567148],0
16,Nc1ncc(-c2cccnc2)c2scc(-c3ccc4c(c3)CCN4C(=O)Cc3ccccc3)c12 [GSK683281],25
17,COc1ccc(Nc2nccc(NCCNC(=O)c3cc4ccccc4s3)n2)cc1 [GSK1379896],0
18,O=C(Nc1n[nH]c2nc(-c3ccc(O)cc3)ccc12)C1CC1 [SB-710363],10
19,O=C(Nc1cccc(-c2nn3ccccc3c2-c2ccnc(Nc3cccc(F)c3)n2)c1)c1c(F)ccc(F)c1Cl [GSK357952],1

row,SMILES,%Inh [%]
1,CN1CCN(Cc2cccc(-c3ccc4c(Nc5ccc(Oc6ccccc6)cc5)ccnc4c3)c2)CC1 [GW578342],0
2,COc1cc(Nc2nccc(N3CCC(NC(=O)Nc4cccc(C(C)=O)c4)C3)n2)cc(OC)c1OC (stereo not shown) [GSK1379753],0
3,c1ccc(Oc2ccc(Nc3ccnc4cc(-c5ccc(CNCCN6CCOCC6)o5)ccc34)cc2)nc1 [GW567145],2
4,CC(C)c1nc(-c2cccc(NS(=O)(=O)c3c(F)cccc3F)c2F)c(-c2ccnc(Nc3ccc(N4CCOCC4)nc3)n2)s1 [GSK2008607],0
5,C[C@@H](Oc1cc(-n2cnc3cc(-c4ccnc(NCCS(C)(=O)=O)c4)ccc32)sc1C(N)=O)c1ccccc1Cl [GSK907232],0
6,Cn1cc(-c2[nH]c3cc(NC(=O)[C@H](N)C4CCCCC4)cc4c3c2C=NNC4=O)cn1,96.2
7,CCS(=O)(=O)c1ccc(OC)c(Nc2nccc(-c3c(-c4cccc(NC(=O)c5c(F)cccc5F)c4)nn4ncccc34)n2)c1 [GSK326180],3
8,Cl.NC(=O)c1cccc(Nc2nccc(Nc3ccc(Oc4c(Cl)cccc4Cl)c(Cl)c3)n2)c1 [GW659009],0
9,Nc1ncc(-c2ccc3nccc(-c4ccncc4)c3c2)cc1S(=O)(=O)N1CCOCC1 [GSK1627798],0
10,Cn1cc(-c2ccc3c(c2)CCN3C(=O)Cc2cccc(Cl)c2)c2c(N)ncnc21 [GSK2606590],0
11,CC(C)(C)c1ccc2nccc(Nc3cccc(O)c3)c2c1 [GW856795],4
12,CC(=O)Nc1nc2cnc(Nc3cc(NC(=O)c4cccc(C5(C#N)CC5)c4Cl)ccc3C)nc2s1,0
13,COc1cc(Nc2nccc(N3CCC(NC(=O)c4cc5ccccc5s4)C3)n2)cc(OC)c1OC (stereo not shown) [GSK1379760],7
14,Cc1occc1-c1ncc(OC[C@@H](N)Cc2c[nH]c3ccccc23)cc1-c1ccc2[nH]nc(C)c2c1.O=C(O)C(F)(F)F [GSK682037],14
15,C[C@@H]1CC[C@@H](C(=O)Nc2ccccc2)CN1c1cc(-c2ccc3c(N)n[nH]c3c2)nc(N)n1 [GSK2286062],0
16,CCn1c(-c2nonc2N)nc2c(C#CC(C)(C)O)ncc(OCCCCN)c21.O=C(O)C(F)(F)F.O=C(O)C(F)(F)F [GSK507274],96
17,O=c1[nH]cc(-c2ccc(N3CCOCC3)cc2)c2sc(-c3cn[nH]c3)cc12 [GSK2276055],10
18,COc1cccc(C2=C(Nc3ccc(Cl)c(C(=O)O)c3)C(=O)NC2=O)c1 [SB-390769],41
